Screening results as filed in PubChem BioAssay.
A selection: hits, their analogues and other compounds. The true share with any hit is near 1.8%.
Phagocyt inh – inhibitors of macrophage phagocytosis, primary screen, imaging, J774A.1 cells, IgG beads; 0.07% of 110,000 active; inhibition, % at 5 µM; J774A.1 macrophage IgG-bead phagocytosis;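 active = inhibition above the mean of the plate negative controls plus 5 SD, cut at about 13% in these data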;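 also: phagocytic index as fraction of beads internalized from green versus red external bead signal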
Measles CPE – compounds protecting cells from measles virus cytopathic effect, primary screen, measles RdRp inhibitor project, single point, MLSMR library, absorbance; AID 841, 2007; Measles virus-infected cells, CPE protection; 1.5% of 140,000 active; protection (pct of control), % at 4 µM; in the data active = protection mostly above about 24%, no sharp cut-off; inactive = mostly below about 26%
sdo1 growth – growth rescue of sdo1-depleted yeast, primary screen, S. cerevisiae, bone marrow failure model; S. cerevisiae sdo1-depleted JHY4D growth rescue, OD600 30 h; stronger effect = higher value; pdr5 snq2 efflux-pump mutant strain; z-score at 10 µM; 0.21% of 140,000 active; AID 817, 2007;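 active = z-score above 3 at both the 24 hr and the 30 hr optical density reads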
Hits are given with their value; i = inactive; nt = no result given.

SMILES	Phagocyt inh	Measles CPE	sdo1 growth
Cc1ccc(C)c(OCC(O)CN2CCN(CCN3C(=O)c4cccc5cccc(c45)C3=O)CC2)c1 (configuration not stated)	i	i	i
O=C(Cc1ccc2c(c1)OCCO2)N1CCN(S(=O)(=O)c2cccc(C(F)(F)F)c2)CC1	i	i	i
COc1cc(/C=C/C(=O)c2ccc(O)cc2)ccc1OCC#N	nt	i	i
COc1ccc(NC(=O)c2c(C(F)(F)F)nn(C)c2SCc2ccccc2Cl)cc1	nt	i	i
C/C(=N/OCO/N=C(\C)c1ccccc1)c1ccccc1	i	i	i
CN(C)S(=O)(=O)c1ccc(NC(=O)N2CCN(c3ccccc3)CC2)cc1	i	39.8	i
CC(C)NC(=O)CN(CCc1ccccc1)S(C)(=O)=O	i	i	i
COc1ccc(S(=O)(=O)N(CCN2CCOCC2)Cc2cc(OC)ccc2OC)cc1	i	i	i
COC(=O)CNC(=O)c1c(-c2ccccc2Cl)noc1C	i	i	i
CCOc1cc(C(c2c(C)[nH][nH]c2=O)c2c(C)[nH][nH]c2=O)ccc1OC(=O)c1cccc([N+](=O)[O-])c1	i	36.9	i
Cc1ccc(Cn2c(SCCN3CCCCC3)nc3c2c(=O)n(C)c(=O)n3C)cc1	i	i	i
Cc1ccc(-c2c3c(=O)n(C)c(=O)n(C)c3cn2Cc2ccccc2)cc1	i	38	i
COc1ccccc1NC(=O)c1ccc(NC(=O)COC(=O)CC(NC(=O)c2ccccc2Cl)c2ccccc2)cc1 (configuration not stated)	i	i	i
O=C(Nc1cccc(C(F)(F)F)c1)c1cc(-c2cccs2)on1	i	67	i
Cc1sc2nc(C3CC3)nc(SCC(=O)NCc3ccco3)c2c1C	i	i	i
COc1ccccc1OC(=O)c1ccc(S(=O)(=O)N(C)C)cc1	i	44	i
C#CCn1c(=NC(=O)c2cc(-c3cccs3)nc3ccccc23)sc2cc(S(N)(=O)=O)ccc21	i	i	i
Cc1nn(Cc2cccc(C(=O)N3N=C(C(F)F)CC3(O)C(F)F)c2)c(C)c1[N+](=O)[O-] (configuration not stated)	i	42	i
C=CCN1C(=O)/C(=C2/Sc3ccccc3N2C)SC1=Nc1c(C)n[nH]c1C	i	i	i
Cn1cc(SCC(=O)Nc2ccc3c(c2)OCCO3)c2ccccc21	i	i	i
CCOC(=O)C(NC(=O)CC)(Nc1ccccc1)C(F)(F)F (configuration not stated)	i	24	i
O=C(c1ccco1)N1CCN(CCOCCOc2cccc3ccccc23)CC1	i	i	i
O=S(=O)(c1ccccc1)n1c(C(O)c2ccccn2)cc2ccccc21 (configuration not stated)	i	i	i
NC(=O)CSc1nnc(CNc2ccc(F)cc2)n1CC1CCCO1 (configuration not stated)	i	i	i
NC(=O)Cc1ccc(Nc2nnc(-c3ccccc3)c3ccccc23)cc1	i	i	i
SMILES	Phagocyt inh	Measles CPE	sdo1 growth
CC1CCCCC1NS(=O)(=O)c1ccc(S(=O)(=O)NCc2ccncc2)cc1 (configuration not stated)	i	39	i
Nc1c(C(=O)NCc2ccc3c(c2)OCO3)nnn1-c1ccc(OC(F)(F)F)cc1	i	54	i
COc1ccc2cc(C(=O)N3CCCCCC3)sc(=O)c2c1OC	i	i	i
Cc1cc(NC(=O)CCN2C(=O)C3C4C=CC(C4)C3C2=O)c2ccccc2n1 (configuration not stated)	nt	45	i
Cc1ccccc1NC(=O)c1ccc(CSc2ncccn2)cc1	nt	45	i
CCN1CCCC(NC(=O)c2cc([N+](=O)[O-])ccc2OC)C1 (configuration not stated)	i	i	i
CCCCCCNCc1c(F)cccc1Cl	i	57.3	i
CCN(CC)S(=O)(=O)c1ccc2c(c1)C(=NO)c1cc(S(=O)(=O)N(CC)CC)ccc1-2	nt	i	i
Cc1onc(-c2c(Cl)cccc2Cl)c1C(=O)NCC1CCCO1 (configuration not stated)	i	i	i
CCC(NC(=O)c1ccc([N+](=O)[O-])cc1[N+](=O)[O-])c1ccccc1 (configuration not stated)	i	i	i
Cn1c(=O)c2cc(S(=O)(=O)N3CCC(c4ccccc4)CC3)ccc2n(C)c1=O	i	i	i
S=c1[nH]nc(-c2ccncc2)n1Cc1ccccc1	i	i	i
O=C(c1ccco1)N1CCN(CCCCOc2cccc3ccccc23)CC1	i	26.6	i
Cc1nc(CC(=O)c2ccc(O)cc2O)cs1	i	i	i
Cc1cccc(OCC(O)Cn2c(NCc3cccnc3)nc3c2c(=O)[nH]c(=O)n3C)c1 (configuration not stated)	i	i	i
Cc1c(C(=O)NCc2ccccc2)oc2ccc(S(=O)(=O)N3CCCC3)cc12	i	i	i
